Source: ChEMBL document CHEMBL1961873, “Compounds: GSK PKIS; Assays: Nanosyn kinase panel” (2012)

Key:
[1] = target: MAP/microtubule affinity-regulating kinase 3 (Homo sapiens) (UniProt P27448); settings: at 1 µM;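 further: reported values are averaged percent inhibition of MARK3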
[2] = target: T1, MAP/microtubule affinity-regulating kinase 4 (Homo sapiens) (UniProt Q96L34); settings: at 0.1 µM
T1 sequence (whole entry): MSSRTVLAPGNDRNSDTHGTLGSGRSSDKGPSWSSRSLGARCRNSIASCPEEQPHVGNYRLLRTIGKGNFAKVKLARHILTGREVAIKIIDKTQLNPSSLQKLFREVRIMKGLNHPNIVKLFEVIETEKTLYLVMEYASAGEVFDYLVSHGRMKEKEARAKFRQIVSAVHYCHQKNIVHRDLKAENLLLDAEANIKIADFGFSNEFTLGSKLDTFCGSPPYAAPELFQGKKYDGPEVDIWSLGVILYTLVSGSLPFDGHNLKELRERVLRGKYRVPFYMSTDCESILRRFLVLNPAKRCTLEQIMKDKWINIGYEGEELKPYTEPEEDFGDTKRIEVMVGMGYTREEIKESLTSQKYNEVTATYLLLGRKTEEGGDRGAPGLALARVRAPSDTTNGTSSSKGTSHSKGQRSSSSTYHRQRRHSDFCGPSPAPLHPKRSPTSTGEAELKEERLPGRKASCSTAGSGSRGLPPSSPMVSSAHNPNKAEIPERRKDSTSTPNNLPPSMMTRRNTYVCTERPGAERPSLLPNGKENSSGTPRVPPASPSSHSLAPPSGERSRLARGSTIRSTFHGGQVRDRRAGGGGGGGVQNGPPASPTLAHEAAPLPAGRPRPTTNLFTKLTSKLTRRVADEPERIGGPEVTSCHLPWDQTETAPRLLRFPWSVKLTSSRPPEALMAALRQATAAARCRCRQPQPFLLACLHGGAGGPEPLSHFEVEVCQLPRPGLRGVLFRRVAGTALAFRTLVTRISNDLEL

[3] = target: T1, MAP/microtubule affinity-regulating kinase 4 (Homo sapiens); settings: at 1 µM
[4] = target: Maternal embryonic leucine zipper kinase (Homo sapiens) (UniProt Q14680); settings: at 0.1 µM
[5] = target: Maternal embryonic leucine zipper kinase (Homo sapiens) (UniProt Q14680); settings: at 1 µM
[6] = target: MAP kinase-interacting serine/threonine-protein kinase 1 (Homo sapiens) (UniProt Q9BUB5); settings: at 0.1 µM
[7] = target: MAP kinase-interacting serine/threonine-protein kinase 1 (Homo sapiens) (UniProt Q9BUB5); settings: at 1 µM
[8] = target: MAP kinase-interacting serine/threonine-protein kinase 2 (Homo sapiens) (UniProt Q9HBH9); settings: at 0.1 µM
[9] = target: MAP kinase-interacting serine/threonine-protein kinase 2 (Homo sapiens) (UniProt Q9HBH9); settings: at 1 µM
[10] = target: Serine/threonine-protein kinase MARK2 (Homo sapiens) (UniProt Q7KZI7); settings: at 0.1 µM
[11] = target: Serine/threonine-protein kinase MARK2 (Homo sapiens) (UniProt Q7KZI7); settings: at 1 µM
[12] = target: PAS domain-containing serine/threonine-protein kinase (Homo sapiens) (UniProt Q96RG2); settings: at 0.1 µM
[13] = target: PAS domain-containing serine/threonine-protein kinase (Homo sapiens) (UniProt Q96RG2); settings: at 1 µM
[14] = target: Phosphorylase b kinase gamma catalytic chain, skeletal muscle/heart isoform (Homo sapiens) (UniProt Q16816); settings: at 0.1 µM
[15] = target: Phosphorylase b kinase gamma catalytic chain, skeletal muscle/heart isoform (Homo sapiens) (UniProt Q16816); settings: at 1 µM
[16] = target: T2, Phosphorylase b kinase gamma catalytic chain, liver/testis isoform (Homo sapiens) (UniProt P15735); settings: at 0.1 µM
T2 sequence (whole entry): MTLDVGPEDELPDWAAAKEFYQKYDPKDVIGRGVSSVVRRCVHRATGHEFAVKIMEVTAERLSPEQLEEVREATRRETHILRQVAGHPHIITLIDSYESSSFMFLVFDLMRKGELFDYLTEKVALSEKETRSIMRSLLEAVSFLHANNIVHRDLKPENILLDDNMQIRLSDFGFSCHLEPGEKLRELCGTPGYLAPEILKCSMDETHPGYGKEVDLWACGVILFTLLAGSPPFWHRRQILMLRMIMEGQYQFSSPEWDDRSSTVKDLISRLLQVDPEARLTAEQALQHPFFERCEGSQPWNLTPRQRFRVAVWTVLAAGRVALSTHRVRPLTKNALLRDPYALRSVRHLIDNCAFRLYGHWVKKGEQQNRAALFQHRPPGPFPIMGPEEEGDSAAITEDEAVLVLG

[17] = target: T2, Phosphorylase b kinase gamma catalytic chain, liver/testis isoform (Homo sapiens); settings: at 1 µM
[18] = target: Serine/threonine-protein kinase pim-1 (Homo sapiens) (UniProt P11309); settings: at 0.1 µM
[19] = target: Serine/threonine-protein kinase pim-1 (Homo sapiens) (UniProt P11309); settings: at 1 µM
[20] = target: Serine/threonine-protein kinase pim-2 (Homo sapiens) (UniProt Q9P1W9); settings: at 0.1 µM;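 further: reported value is the mean percent inhibition of PIM2, measured in the GSK PKIS kinase inhibitor set screen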
Serine/threonine-protein kinase pim-2 (Homo sapiens), sequence (Q9P1W9 whole entry, looked up): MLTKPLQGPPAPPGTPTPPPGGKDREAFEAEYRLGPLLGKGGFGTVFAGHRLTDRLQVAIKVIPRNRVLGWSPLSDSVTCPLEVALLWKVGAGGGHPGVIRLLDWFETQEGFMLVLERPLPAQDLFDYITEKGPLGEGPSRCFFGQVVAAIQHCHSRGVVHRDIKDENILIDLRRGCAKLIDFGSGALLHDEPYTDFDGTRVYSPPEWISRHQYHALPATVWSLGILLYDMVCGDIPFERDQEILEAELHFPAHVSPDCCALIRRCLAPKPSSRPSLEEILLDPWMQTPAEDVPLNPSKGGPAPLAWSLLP

PAS domain-containing serine/threonine-protein kinase (Homo sapiens), sequence (Q96RG2 whole entry, the tested form may be a part, canonical isoform): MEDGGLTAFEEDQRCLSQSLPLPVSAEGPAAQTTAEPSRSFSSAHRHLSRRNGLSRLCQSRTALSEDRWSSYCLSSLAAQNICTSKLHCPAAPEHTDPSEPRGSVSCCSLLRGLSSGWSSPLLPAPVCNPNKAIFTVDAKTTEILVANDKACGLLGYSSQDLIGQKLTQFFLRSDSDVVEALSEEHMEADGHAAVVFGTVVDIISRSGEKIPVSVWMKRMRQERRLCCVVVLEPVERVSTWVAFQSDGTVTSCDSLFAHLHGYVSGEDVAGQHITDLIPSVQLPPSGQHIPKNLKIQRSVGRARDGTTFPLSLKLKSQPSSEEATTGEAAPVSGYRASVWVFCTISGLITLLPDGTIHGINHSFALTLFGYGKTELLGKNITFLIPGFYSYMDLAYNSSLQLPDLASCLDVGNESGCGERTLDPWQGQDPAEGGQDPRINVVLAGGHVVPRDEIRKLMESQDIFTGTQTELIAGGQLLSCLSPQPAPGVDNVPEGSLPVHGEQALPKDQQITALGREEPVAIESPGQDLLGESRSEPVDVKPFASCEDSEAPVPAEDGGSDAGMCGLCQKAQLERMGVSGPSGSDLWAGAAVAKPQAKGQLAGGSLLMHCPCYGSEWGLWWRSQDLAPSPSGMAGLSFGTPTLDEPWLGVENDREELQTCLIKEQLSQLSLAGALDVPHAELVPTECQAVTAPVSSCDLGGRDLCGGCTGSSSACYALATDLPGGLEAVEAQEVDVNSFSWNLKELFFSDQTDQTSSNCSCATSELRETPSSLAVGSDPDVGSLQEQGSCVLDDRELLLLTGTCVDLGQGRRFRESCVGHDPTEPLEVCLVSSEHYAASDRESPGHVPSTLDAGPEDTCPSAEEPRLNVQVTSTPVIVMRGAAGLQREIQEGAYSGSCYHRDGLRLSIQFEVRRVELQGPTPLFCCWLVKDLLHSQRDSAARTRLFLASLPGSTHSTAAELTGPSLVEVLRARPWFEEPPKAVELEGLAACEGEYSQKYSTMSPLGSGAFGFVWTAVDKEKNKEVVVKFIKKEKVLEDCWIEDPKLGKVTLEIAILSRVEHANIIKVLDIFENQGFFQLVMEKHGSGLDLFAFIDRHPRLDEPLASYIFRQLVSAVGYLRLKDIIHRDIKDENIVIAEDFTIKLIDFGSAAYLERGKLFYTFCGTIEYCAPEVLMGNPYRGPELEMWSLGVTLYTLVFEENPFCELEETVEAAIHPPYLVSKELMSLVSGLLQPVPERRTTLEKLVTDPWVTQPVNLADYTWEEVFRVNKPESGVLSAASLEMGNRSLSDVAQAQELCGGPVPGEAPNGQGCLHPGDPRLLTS
Maternal embryonic leucine zipper kinase (Homo sapiens), sequence (Q14680 whole entry, looked up): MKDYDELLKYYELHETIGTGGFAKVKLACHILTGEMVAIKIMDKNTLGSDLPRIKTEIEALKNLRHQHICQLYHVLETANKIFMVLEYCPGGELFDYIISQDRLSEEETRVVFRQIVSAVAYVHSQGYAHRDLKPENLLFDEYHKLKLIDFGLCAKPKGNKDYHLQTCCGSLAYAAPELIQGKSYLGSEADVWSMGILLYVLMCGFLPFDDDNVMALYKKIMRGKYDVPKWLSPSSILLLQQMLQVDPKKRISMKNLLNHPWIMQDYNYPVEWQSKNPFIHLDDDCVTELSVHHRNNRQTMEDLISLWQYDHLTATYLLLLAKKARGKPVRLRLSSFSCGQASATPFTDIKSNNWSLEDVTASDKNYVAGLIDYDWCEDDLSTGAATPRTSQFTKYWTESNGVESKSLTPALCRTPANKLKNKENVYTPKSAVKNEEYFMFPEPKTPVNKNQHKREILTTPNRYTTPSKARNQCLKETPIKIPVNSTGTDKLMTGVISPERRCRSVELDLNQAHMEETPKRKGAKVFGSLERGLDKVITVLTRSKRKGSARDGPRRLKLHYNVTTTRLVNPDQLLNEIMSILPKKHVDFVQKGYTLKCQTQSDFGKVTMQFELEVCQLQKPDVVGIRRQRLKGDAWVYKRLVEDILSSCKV
Serine/threonine-protein kinase pim-1 (Homo sapiens), sequence (P11309 whole entry, looked up): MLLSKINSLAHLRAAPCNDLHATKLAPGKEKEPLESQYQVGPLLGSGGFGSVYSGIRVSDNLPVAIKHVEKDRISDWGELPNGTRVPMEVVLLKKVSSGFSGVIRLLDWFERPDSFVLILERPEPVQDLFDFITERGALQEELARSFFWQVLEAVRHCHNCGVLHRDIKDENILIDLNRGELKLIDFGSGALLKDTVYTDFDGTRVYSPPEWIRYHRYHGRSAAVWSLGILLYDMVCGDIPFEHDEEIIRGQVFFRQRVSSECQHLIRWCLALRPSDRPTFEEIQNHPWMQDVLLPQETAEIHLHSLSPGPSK
MAP/microtubule affinity-regulating kinase 3 (Homo sapiens), sequence (P27448 whole entry, looked up): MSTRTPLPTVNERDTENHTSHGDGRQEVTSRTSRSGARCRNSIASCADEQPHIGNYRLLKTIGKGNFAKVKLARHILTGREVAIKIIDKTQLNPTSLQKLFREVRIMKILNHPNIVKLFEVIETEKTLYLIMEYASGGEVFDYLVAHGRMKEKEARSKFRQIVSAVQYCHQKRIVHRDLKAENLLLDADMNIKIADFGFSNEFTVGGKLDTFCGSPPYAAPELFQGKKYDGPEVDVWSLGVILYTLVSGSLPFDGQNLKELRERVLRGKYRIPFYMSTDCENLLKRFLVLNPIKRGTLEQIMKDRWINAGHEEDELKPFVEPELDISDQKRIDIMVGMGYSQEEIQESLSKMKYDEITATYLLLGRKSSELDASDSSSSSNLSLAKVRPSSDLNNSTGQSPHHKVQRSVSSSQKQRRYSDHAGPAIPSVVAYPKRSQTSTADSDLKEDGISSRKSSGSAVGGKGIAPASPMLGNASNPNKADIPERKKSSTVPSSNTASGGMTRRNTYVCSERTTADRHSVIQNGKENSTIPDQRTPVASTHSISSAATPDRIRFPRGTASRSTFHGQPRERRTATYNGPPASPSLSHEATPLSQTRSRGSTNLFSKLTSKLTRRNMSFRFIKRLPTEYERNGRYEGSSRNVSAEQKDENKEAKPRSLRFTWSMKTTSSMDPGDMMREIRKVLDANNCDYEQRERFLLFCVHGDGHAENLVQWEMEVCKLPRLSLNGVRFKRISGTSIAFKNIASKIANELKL
Phosphorylase b kinase gamma catalytic chain, skeletal muscle/heart isoform (Homo sapiens), sequence (Q16816 whole entry, looked up, canonical isoform): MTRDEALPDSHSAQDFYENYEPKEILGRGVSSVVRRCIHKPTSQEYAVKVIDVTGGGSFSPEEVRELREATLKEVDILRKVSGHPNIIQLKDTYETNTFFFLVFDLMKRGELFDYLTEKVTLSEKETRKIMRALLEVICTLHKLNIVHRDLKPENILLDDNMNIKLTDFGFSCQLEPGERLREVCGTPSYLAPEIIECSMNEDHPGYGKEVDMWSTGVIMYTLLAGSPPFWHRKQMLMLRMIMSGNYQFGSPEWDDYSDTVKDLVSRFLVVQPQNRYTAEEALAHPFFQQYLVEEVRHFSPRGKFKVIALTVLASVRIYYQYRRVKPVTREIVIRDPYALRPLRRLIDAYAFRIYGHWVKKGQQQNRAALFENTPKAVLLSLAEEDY
Serine/threonine-protein kinase MARK2 (Homo sapiens), sequence (Q7KZI7 whole entry, the tested form may be a part): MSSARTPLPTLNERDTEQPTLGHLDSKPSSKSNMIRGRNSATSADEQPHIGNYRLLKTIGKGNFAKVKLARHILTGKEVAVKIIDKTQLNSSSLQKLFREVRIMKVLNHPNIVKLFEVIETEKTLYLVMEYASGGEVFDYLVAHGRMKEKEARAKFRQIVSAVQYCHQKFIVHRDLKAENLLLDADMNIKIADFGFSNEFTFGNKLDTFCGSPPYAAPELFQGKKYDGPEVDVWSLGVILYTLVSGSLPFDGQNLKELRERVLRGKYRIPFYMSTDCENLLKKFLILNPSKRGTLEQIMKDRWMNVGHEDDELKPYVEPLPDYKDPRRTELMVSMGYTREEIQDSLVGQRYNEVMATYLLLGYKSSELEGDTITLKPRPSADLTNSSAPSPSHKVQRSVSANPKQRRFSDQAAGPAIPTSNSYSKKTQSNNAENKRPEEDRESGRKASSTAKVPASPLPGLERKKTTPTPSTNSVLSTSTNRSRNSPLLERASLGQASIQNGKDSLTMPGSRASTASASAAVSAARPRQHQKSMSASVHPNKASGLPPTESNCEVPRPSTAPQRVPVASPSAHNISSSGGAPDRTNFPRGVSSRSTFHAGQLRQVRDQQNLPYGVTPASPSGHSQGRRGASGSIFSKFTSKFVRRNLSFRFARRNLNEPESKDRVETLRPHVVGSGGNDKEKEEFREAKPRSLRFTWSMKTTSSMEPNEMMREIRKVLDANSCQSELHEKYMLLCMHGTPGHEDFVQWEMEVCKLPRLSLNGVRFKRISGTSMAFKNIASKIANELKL
MAP kinase-interacting serine/threonine-protein kinase 2 (Homo sapiens), sequence (Q9HBH9 whole entry, looked up): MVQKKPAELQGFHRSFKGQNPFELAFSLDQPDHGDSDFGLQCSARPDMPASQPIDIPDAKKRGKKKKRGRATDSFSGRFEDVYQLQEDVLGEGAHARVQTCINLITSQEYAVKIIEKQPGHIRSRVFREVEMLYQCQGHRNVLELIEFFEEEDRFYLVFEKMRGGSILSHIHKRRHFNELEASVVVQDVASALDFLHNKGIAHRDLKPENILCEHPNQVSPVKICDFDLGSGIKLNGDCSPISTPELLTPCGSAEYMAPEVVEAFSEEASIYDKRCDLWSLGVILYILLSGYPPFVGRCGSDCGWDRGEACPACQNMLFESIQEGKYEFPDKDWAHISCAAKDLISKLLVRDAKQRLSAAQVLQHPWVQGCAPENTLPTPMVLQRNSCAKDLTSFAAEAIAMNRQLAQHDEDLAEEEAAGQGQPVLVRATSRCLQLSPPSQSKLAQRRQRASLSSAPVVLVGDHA

| Structure (SMILES) | inhibition [1] [%] | inhibition [2] [%] | inhibition [3] [%] | inhibition [4] [%] | inhibition [5] [%] | inhibition [6] [%] | inhibition [7] [%] | inhibition [8] [%] | inhibition [9] [%] | inhibition [10] [%] | inhibition [11] [%] | inhibition [12] [%] | inhibition [13] [%] | inhibition [14] [%] | inhibition [15] [%] | inhibition [16] [%] | inhibition [17] [%] | inhibition [18] [%] | inhibition [19] [%] | inhibition [20] [%] |
| --- | --- | --- | --- | --- | --- | --- | --- | --- | --- | --- | --- | --- | --- | --- | --- | --- | --- | --- | --- | --- |
| CN(C)C(=O)O[C@H]1CN[C@H](C#Cc2cc3ncnc(Nc4ccc(OCc5cccc(F)c5)c(Cl)c4)c3s2)C1 | 3.81 | 1.04 | 1.72 | 1.5 | 4.17 | 2.31 | 6.43 | 1.15 | 6.67 | 0.94 | 1.09 | 0.16 | -0.64 | 2.62 | 2.71 | 2.94 | -0.02 | -0.09 | 0.1 | 0.57 |
| N#Cc1c(NC(=O)c2ccccc2F)sc2c1CCCC2 | 3.09 | 1.13 | 3.48 | -3.26 | -2.77 | -0.78 | -0.18 | -0.06 | 2.26 | -0.36 | 3.45 | 1.88 | 1.22 | 1.23 | 2.36 | -2.2 | -2.57 | 0.9 | 2.11 | 0.14 |
| COc1cc2ncnc(Nc3ccc(C)c(O)c3)c2cc1OC | 6.46 | 1.47 | 4.13 | 5.67 | 8.15 | 6.8 | 30.9 | 3.13 | 15.8 | 2.85 | 0.64 | -0.16 | 0.97 | 6.64 | 23.5 | 5.48 | 7.74 | 1.41 | 1.44 | 1.6 |
| Oc1cccc(-c2nc(-c3ccccc3)[nH]c2-c2ccncc2)c1 | 6.43 | 1.16 | 2.71 | 4.46 | 5.5 | 5.55 | 25.6 | 1.57 | 14.8 | -0.88 | 0.43 | 0.7 | 0.32 | 4.05 | 3.93 | 5.23 | 4.95 | 0.8 | 2.57 | -0.34 |
| NS(=O)(=O)c1ccc(-c2cc3ccncc3cc2OCc2ccccc2)cc1 | 0.1 | 0.25 | 1.99 | 1.24 | 3.87 | 4.45 | 17.7 | 4.29 | 26.4 | -2.14 | -0.56 | -0.27 | 0.09 | 3.43 | 8.39 | 5.17 | 5.11 | 0.14 | 0.86 | -0.34 |
| COc1cc2ncn(-c3cc(OCc4ccccc4S(C)(=O)=O)c(C#N)s3)c2cc1OC | 88.3 | 34.9 | 76.6 | 1.64 | 8.3 | 11.7 | 47.7 | 41.8 | 76.8 | 25.9 | 70.7 | 0.91 | 0.31 | 45.2 | 76.5 | 4.94 | 10.9 | 0.71 | 0.97 | 0.9 |
| CS(=O)(=O)Nc1cccc(-c2ccc3c(NC(=O)C4CC4)n[nH]c3c2)c1 | 6.61 | 1.87 | 3.42 | 0.93 | 4.3 | 2.34 | 13.5 | 0.41 | 3.39 | -1.45 | 2.88 | 0.72 | -0.4 | 3.02 | 6.04 | 2.36 | -0.09 | 0.69 | 0.43 | 0.5 |
